Source: PubChem
TRHR PAM: allosteric enhancers of human TRH receptor | AID 493056 | enhancement, % at 2 µM | TRHR cells, fluo-8 calcium fluorescence, EC20 TRH enhancement | P34981 | hit rate 0.66% among 360,000; in the data active means enhancement above about 30%
Target sequence (P34981 whole entry, looked up): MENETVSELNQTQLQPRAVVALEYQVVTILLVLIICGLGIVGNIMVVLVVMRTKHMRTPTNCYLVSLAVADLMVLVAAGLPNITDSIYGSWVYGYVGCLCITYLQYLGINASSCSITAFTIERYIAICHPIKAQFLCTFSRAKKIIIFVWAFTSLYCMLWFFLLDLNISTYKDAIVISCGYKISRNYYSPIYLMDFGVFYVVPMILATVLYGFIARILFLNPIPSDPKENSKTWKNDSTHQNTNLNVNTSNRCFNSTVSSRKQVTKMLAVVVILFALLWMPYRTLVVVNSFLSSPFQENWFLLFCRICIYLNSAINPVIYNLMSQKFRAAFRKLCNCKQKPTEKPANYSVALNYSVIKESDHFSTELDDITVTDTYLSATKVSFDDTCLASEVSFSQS
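TRHR-expressing cells loaded with fluo-8 calcium dye were read kinetically (ex 480/em 530) during compound addition, then stimulated with an EC20 of TRH (10 nM final). Enhancement of the Gq-mediated intracellular calcium response was scored.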
D1 PAM: enhances dopamine response at the human D1 receptor | hit rate 0.036% among 360,000 | P21728 | potentiation, % at 10 µM | HEK293 TREx D1 cells, calcium flux, dopamine EC20 potentiation; in the data active means potentiation above about 30%
TRHR ag: agonists of human TRH receptor; AID 493084; TRHR cells, calcium flux fluo-8, FDSS agonist mode; P34981; hit rate 0.18% among 360,000; activation, % at 2 µM
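TRHR-expressing cells loaded with fluo-8 calcium dye; 23 nL library compound pin-transferred, kinetic FDSS fluorescence (Ex 480/Em 530) recorded about 180 s for agonist-induced calcium release, before a 10 nM TRH EC20 addition for potentiator mode.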
D1 ag: activates the human D1 dopamine receptor; HEK293 T-REx D1 cells, calcium flux, agonist mode; P21728; AID 504660; hit rate 1% among 360,000; activation, % at 2 µM
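Agonism was scored from calcium flux recorded over 180 s (1 read/s) after pintool compound addition, following a 10-cycle baseline. Cells were inducible force-coupled HEK293 TREx D1, plated overnight at 30 C and loaded with no-wash calcium dye.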
D1 antagonist: blocks dopamine activation of the human D1 receptor; P21728; hit rate 3.2% among 360,000; AID 504652; HEK293 TREx D1 cells, calcium flux, dopamine EC80; hits give low values; activity change, negative = inhibition, % at 10 µM; in the data active means activity change below about -30%
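Tetracycline-induced HEK293 T-REx cells with force-coupled D1 receptor were loaded with a no-wash calcium dye. Compound was added after a 10 s baseline and read kinetically for 180 s; EC80 dopamine was then added and calcium flux followed another 180 s.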
Each line names hits and unclear results; the compound was inactive in the other large screens. Only some compounds are listed: those with a hit (about 4.7% of all), similar ones and a draw of the others. Unless noted, no stated cut-off is given here; in the data, active means activation above about 30%; inactive means the rest.

CCOc1ccc(OCC)c(Nc2cc(C)nc3nc(-c4ccco4)nn23)c1	none
CCn1c(N2CCN(C(=O)c3ccco3)CC2)nc2ccccc21	none
O=[N+]([O-])c1ccc(NC(=S)N2CCc3ccccc3C2)cc1	D1 antagonist -33
Cc1ccc2c(c1)Cc1c(nc(-c3ccc(F)cc3)nc1SCC(=O)N1CCCCC1)O2	TRHR PAM 32.6
Cc1[nH]c2ccccc2c1/C=N/Nc1ccc(F)cc1F	none
Cc1ccc(S(=O)(=O)c2c(Nc3ccc(C)c(C)c3)sc(C(=O)c3ccc4c(c3)OCO4)c2N)cc1	D1 ag 68
Cc1ccc(CSC2=Nc3ccccc3C3=NC(CCC(=O)NCCc4ccccc4)C(=O)N23)cc1 (configuration not stated)	none
COc1ccccc1CNc1ncnc2c1c(-c1ccccc1)cn2-c1ccc(Br)cc1	none
COC(=O)c1ccc(OC)c(Cn2c(=O)n(-c3cccc(Cl)c3)c(=O)c3c4c(sc32)CN(C(C)=O)CC4)c1	D1 antagonist -40
CCc1nnc2c3ccccc3nc(N3CCN(c4cc(C)ccc4C)CC3)n12	none
CCCCCC(=O)Nc1c2c(nc3ccccc13)CCC2	TRHR PAM 31.7
Cc1ccc(Nc2nc(C#N)nc(NC3CCCC3)n2)cc1	none
COCCn1c(SCC(=O)N2CCCC2)nnc1C(C)C	none
COc1ccc(S(=O)(=O)Nc2ccccc2C(=O)Nc2nc(-c3ccc(F)cc3)cs2)cc1OC	none
CCOc1ccc(OCC)c(S(=O)(=O)N2CCOCC2)c1	TRHR PAM 33
N#CC1=C(N)OC2=C(CC/C2=C\c2ccccc2Cl)C1c1ccccc1Cl (configuration not stated)	D1 ag 35
COc1ccc(Nc2cc(C)nc(-n3nc(C)cc3C)n2)cc1Cl	D1 antagonist -33.9
O=c1[nH]c(-c2ccncc2)nc2ccccc12	none
CCc1cccc(CN2CCC(CNC(=O)Nc3ccc(Cl)cc3)CC2)c1	D1 ag 38.9, D1 antagonist -43.7
CCCOc1ccc(Br)cc1CSC(=N)N	D1 ag 48.8
N=c1n(CCN2CCOCC2)c2ccccc2n1CC(O)COc1ccccc1 (configuration not stated)	none
O=C(NC1CCCc2ccccc21)c1cn2ccccc2n1 (configuration not stated)	none
O=C(CCC(=O)N1CCOc2ccc(Cl)cc21)NCCCN1CCC(Cc2ccccc2)CC1	D1 antagonist -41.1
COc1ccc(S(=O)(=O)n2ccc(C)n2)cc1C	none
COc1ccc(NC(=O)c2ccc(COc3ccccc3Br)o2)cc1OC	D1 antagonist -37
COc1cc(/C=C2\CC(C(C)(C)C)C/C(=C\c3cc(OC)c(OC)c(OC)c3)C2=O)cc(OC)c1OC (configuration not stated)	D1 ag 32
CCN(Cc1ccccc1)C(=O)C(CC(C)C)NS(=O)(=O)c1ccc2c(c1)CCN2C(C)=O (configuration not stated)	none
O=C(NCc1cccs1)C1CCCN1C(=O)Nc1ccccc1[N+](=O)[O-] (configuration not stated)	none
CCOC(=O)Cn1c(=O)n(C2CCCCC2)c2nc(-c3ccc(C(C)C)cc3)nc(C(N)=O)c21	D1 antagonist -51
CCC(C)Sc1oc(-c2ccco2)nc1S(=O)(=O)c1ccc(C)cc1 (configuration not stated)	none
COc1ccccc1CNc1nc2ccccc2n1CCN1CCCCC1	D1 antagonist -35
COC(=O)c1ccc(Cn2cc(C(F)(F)F)ccc2=O)cc1	none
CC1CN(C(=O)N2CCC(C(=O)NCCCc3ccccc3)CC2)c2cc(Cl)ccc2O1 (configuration not stated)	D1 antagonist -57
COc1ccc(CN2C(=O)CC(Cc3cc(C)cc(C)c3)C2=O)cc1OC (configuration not stated)	D1 antagonist -43
O[C@@H]1[C@@H](O)C=C2CCN3Cc4cc5c(cc4[C@H]1C23)OCO5 (some centres not stated)	none
COc1ccc(C2c3c(oc4ccc(Cl)cc4c3=O)C(=O)N2CCCN(C)C)cc1OC (configuration not stated)	none (no result: D1 antagonist)
CCCCc1cc(=O)oc2cc(OCC(=O)NCc3ccccn3)ccc12	D1 antagonist -42
Cc1cccc(OCC(=O)NCCc2nc3ccccc3[nH]2)c1C	none
O=S(=O)(NCC(c1ccco1)N1CCCCC1)c1ccccc1C(F)(F)F (configuration not stated)	D1 antagonist -41.9
Cc1[nH]c2ccccc2c1/C=N/Nc1ccc([N+](=O)[O-])cc1	TRHR ag 38, D1 ag 125
CCOC(=O)C1CCCN(C(=O)c2ccc3c(c2)NC(=O)C(N2CCOCC2)S3)C1 (configuration not stated)	D1 antagonist -31
COC(=O)c1cc(S(=O)(=O)NCc2cccc(OC)c2)cn1C	none
O=C(COc1ccccc1-c1nc(-c2ccccc2)no1)Nc1cccc([N+](=O)[O-])c1	none
Cc1ccc(C(=O)c2ccccc2C(=O)O)s1	none
Cc1cc(C)c(NC(=O)C(C)n2nc(-c3ccc(C)c(C)c3)ccc2=O)c(C)c1 (configuration not stated)	none
Cc1ccccc1C(=O)N/N=C1\SCC(=O)N1Cc1ccco1	TRHR PAM 37
COc1ccc(CCNc2nc(-c3sc(N)nc3C)cs2)cc1OC	D1 antagonist -61
CCCNC(=O)C(=O)NCCC1=CCCCC1	none
CCOC(=O)C1CCCN(C(=O)CC(C)c2ccccc2)C1 (configuration not stated)	D1 antagonist -33
Cc1ccc(C[C@H](C(=O)O)N2C(=O)c3ccc(C(=O)O)cc3C2=O)cc1	none
Cc1ccc(CS/C(Nc2ccccc2C)=C(\C#N)C(=O)NCc2ccco2)c(C)c1	D1 ag 30
CCOc1ccccc1NC(=O)c1cc2cc(C)ccc2n1C	none
O=C(O)c1ccc(N/N=C/C2=C(N3CCOCC3)C(=C\c3ccccc3)/CC2)cc1	D1 ag 83
S=C(NCCCN1CCOCC1)N1CCN(c2nc(-c3ccc(Cl)cc3)cs2)CC1	D1 antagonist -54.9
CC(=O)NC(=S)Nc1ccc(S(=O)(=O)N2CCOCC2)cc1	TRHR PAM 32
